Measured values taken from PubChem BioAssay (NCI).
Compounds without any hit were thinned out: in the full panel of roughly 79,000, 15% have a hit. Active and inactive are the calls of the source. Cut-off read from the data, not from the text of the source: active = growth inhibition above about 70%; inactive = the rest. Where a SMILES comes first, the peptide text is derived from it. [ ]: non-standard residue; d: D form. The star is where a group is joined. ξ: configuration not given here. NMeY = CN[C@@H](Cc1ccc(O)cc1)C(=O)O; Cbz = O=C(OCc1ccccc1)*; ξA = CC(N)C(=O)O

Assay: NCI Yeast Anticancer Drug Screen. Data for the mec2-1 strain (AID 157)
Details: S. cerevisiae mec2-1 strain, at 50.0 µM, hits give high values
Method: Growth inhibition of yeast strains with defined genetic alterations is measured as a screen for potential anti-cancer activity. Selected strains with alterations in DNA damage repair or cell cycle control were exposed to compounds and growth inhibition was measured relative to vehicle treated controls. The strain used in this assay is mec2-1

With `Nc1ncnc2nc(SC3OC(CO)C(O)C(O)C3O)[nH]c12` (stereo not given) as the compound, how does the growth inhibition read?
The growth inhibition was -9.65% (inactive).

Which growth inhibition does the source give for `CC(=O)c1c(C)c(C)c(=O)n(C/C=C(\C)CCC=C(C)C)c1O` here?
Its growth inhibition is 99% (active).

Which growth inhibition does the source give for `Cc1ccc(C(=O)/C=C(\C(=O)c2ccccc2)c2ccccc2)cc1C` here?
The growth inhibition was 14.8% (inactive).

With `c1cc(-c2cc(-c3cc(-c4ccncc4)n[nH]3)[nH]n2)ccn1` as the compound, how does the growth inhibition read?
Its growth inhibition is -2.6% (inactive).

With `C=CCN1COc2c(cc3c4c(cccc24)C(=O)O3)C1` as the compound, how does the growth inhibition read?
The growth inhibition was -4.25% (inactive).

With `N#CNc1ccccc1` as the compound, how does the growth inhibition read?
The growth inhibition was 6.15% (inactive).

With `Cc1ccc(NC2C=C(c3ccccc3)Oc3ccccc32)c(C)c1` (stereo not given) as the compound, how does the growth inhibition read?
The growth inhibition was -3.7% (inactive).

Which growth inhibition does the source give for `CCOC(=O)C(/C=N/Nc1ccc([N+](=O)[O-])cc1[N+](=O)[O-])Oc1cccc(OC)c1` (stereo not given) here?
The growth inhibition was -8.4% (inactive).

Which growth inhibition does the source give for `N/N=C/c1cccn1-c1ccccc1Cl` here?
The growth inhibition was 15.3% (inactive).

For `O=C(Nc1cccc(C(F)(F)F)c1)C(=O)C(C(=O)c1ccc(Cl)c(Cl)c1)C1OC(=O)c2ccccc21` (stereo not given), which growth inhibition is on record?
Its growth inhibition is 19.2% (inactive).

With `O=C(/C(=C(/[O-])C(F)(F)F)[n+]1ccc2ccccc2c1)C(F)(F)F` as the compound, how does the growth inhibition read?
The growth inhibition was -2.4% (inactive).

Which growth inhibition does the source give for `COC(=O)C(=O)C1CCc2c(ccc3c2CCCC3)C1` (stereo not given) here?
The growth inhibition was 17.4% (inactive).

For `CCOC(=O)c1c(N)n(-c2ccccc2)c(=O)n(-c2ccccc2)c1=O`, which growth inhibition is on record?
The growth inhibition was -5.3% (inactive).

For `COc1cccc(C(F)(F)F)c1`, which growth inhibition is on record?
Its growth inhibition is 10.3% (inactive).

With `O=c1[nH]cnc2oc(-c3ccccc3)nc12` as the compound, how does the growth inhibition read?
Its growth inhibition is -0.7% (inactive).

With `O=c1oc2ccccc2c(N2CCCCC2)c1Cl` as the compound, how does the growth inhibition read?
The growth inhibition was 40.6% (inactive).

With `C=CCC12CC(C)OC1=Nc1ccccc1NC2=O` (stereo not given) as the compound, how does the growth inhibition read?
The growth inhibition was -1.85% (inactive).

Which growth inhibition does the source give for `O=P(Nc1ccc(Cl)cc1)(Nc1ccc(Cl)cc1)N1CCCCC1` here?
The growth inhibition was -45.1% (inactive).

Which growth inhibition does the source give for `CCOC(=O)c1c(NC2=NCCC2)n[nH]c1N` here?
The growth inhibition was 14.8% (inactive).

Which growth inhibition does the source give for `COc1ccc(C[C@@H](C(=O)N[C@@H](C)C(N)=O)N(C)C(=O)[C@@H]2CCCN2C(=O)[C@H](CC(C)C)NC(=O)C(C)NC(=O)OCc2ccccc2)cc1` (stereo not given in full) (Cbz-[ξA]LP[NMeY](Me)A-NH2) here?
The growth inhibition was 28.9% (inactive).

For `CCOC(=O)CSc1ccnc(=O)[nH]1`, which growth inhibition is on record?
The growth inhibition was -8.9% (inactive).

Which growth inhibition does the source give for `CCCC1OCC(C)(CC)CO1` (stereo not given) here?
Its growth inhibition is -2.55% (inactive).

With `NC(=O)NNC/C(Cl)=C(\Cl)C(=O)O` as the compound, how does the growth inhibition read?
Its growth inhibition is -19.4% (inactive).

Which growth inhibition does the source give for `C[N+]12C=CC=C1C(N1CCCC1)c1sc(-c3ccc(Cl)cc3)cc12` (stereo not given) here?
The growth inhibition was -11.3% (inactive).

Which growth inhibition does the source give for `C#CC(CCC)NC(C)(C)C` (stereo not given) here?
Its growth inhibition is -13.9% (inactive).

Which growth inhibition does the source give for `CCOC(=O)c1cc2c(nc1N)C(=O)CCC2` here?
Its growth inhibition is 6.25% (inactive).

With `COc1ccc(C(=O)c2ccccc2)c(N)c1` as the compound, how does the growth inhibition read?
Its growth inhibition is 13.1% (inactive).

With `O=C1CN(CN2CCOCC2)C(=O)CN1CN1CCOCC1` as the compound, how does the growth inhibition read?
Its growth inhibition is 19.1% (inactive).

With `NC(Cc1cccc(F)c1)C(=O)O` (stereo not given) as the compound, how does the growth inhibition read?
The growth inhibition was -30.1% (inactive).

For `O=C(O)CSCc1cc2c(O)c(c1)Cc1cc(CSCC(=O)O)cc(c1O)Cc1cc(CSCC(=O)O)cc(c1O)Cc1cc(CSCC(=O)O)cc(c1O)C2`, which growth inhibition is on record?
The growth inhibition was -5.6% (inactive).

Which growth inhibition does the source give for `CCCCS(=O)(=O)N(CCC)CCC` here?
The growth inhibition was -13.6% (inactive).

With `Cc1nc(C)c(N2CCN(C(=O)O)CC2)c(=O)[nH]1` as the compound, how does the growth inhibition read?
Its growth inhibition is -10.9% (inactive).

Which growth inhibition does the source give for `CO/C(=N\N=C\c1cccc(Cl)c1)c1ccncc1` here?
Its growth inhibition is -9.6% (inactive).

For `CN(C)c1ccc(C=Nc2cc(Cl)ccc2O)cc1`, which growth inhibition is on record?
Its growth inhibition is 23.2% (inactive).

Which growth inhibition does the source give for `Cc1ccc(S(=O)(=O)NC(CO)C(=O)O)cc1` (stereo not given) here?
The growth inhibition was -18.6% (inactive).

With `COC(OC)(c1ccccc1)c1ccccc1` as the compound, how does the growth inhibition read?
The growth inhibition was -27.4% (inactive).

For `COC(=O)C1OC2(CCCC3CC32)O[C@H]1C(=O)OC` (stereo not given in full), which growth inhibition is on record?
The growth inhibition was -10.2% (inactive).

With `O=C1C=C(C2=CC(=O)C(=O)c3ccccc32)c2ccccc2C1=O` as the compound, how does the growth inhibition read?
Its growth inhibition is 9.45% (inactive).

Which growth inhibition does the source give for `Cn1nnc(/C(N)=N/N=C/c2ccccc2)n1` here?
The growth inhibition was -10.8% (inactive).

Which growth inhibition does the source give for `O=C1OC(c2ccccc2)=N/C1=C\c1ccc(F)cc1` here?
Its growth inhibition is -17.5% (inactive).
